# Data from PubChem BioAssay (NCATS).
# Results filed as inconclusive are left out. Values without a mark were called inactive. Active and inactive are the calls of the source. Calls come from the whole dose curve; as a rule, active = well fitted inhibition curve with a large enough effect; inconclusive = small, poorly fitted or top-dose-only effect; inactive = flat fitted curve, though single readings scatter.
# Test system: Zika virus NS2B-NS3 protease
# Assay: Primary screen GU AMC qHTS for Zika virus inhibitors (AID 1347154);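 note: 0% = no-inhibitor control and -100% = no-enzyme control; nearly all actives have a fitted effect of over 70% in size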
# Conditions: Zika NS2B-NS3 unlinked protease, AMC fluorogenic substrate; series mostly up to 54.1 µM; activity change, negative = inhibition: at the top concentration
# How it was run: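 Unlinked Zika NS2B hydrophilic domain/NS3 protease domain noncovalent complex (25 nM final) in 10 mM Tris-HCl pH 8.0, 0.01% Tween 20, with AMC peptide substrate. Fluorescence (ex 340, em 450 nm) change over 15 min, room temperature; percent inhibition fitted to 4-parameter Hill equation.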
SMILES,"activity change, negative = inhibition",Potency
COc1ccc(OC)c(C(O)CNC(=O)CN)c1 (stereo not given),-4.66%,–
Cc1c(C(N)=O)cc([N+](=O)[O-])cc1[N+](=O)[O-],0.385%,–
CN=C(NC#N)Nc1ccc(C2=NNC(=O)CC2C)cc1 (stereo not given),–,inactive
Cc1c(C)n(CCN(C)C)c2ccc(C(=O)OCCN(C)C)cc12,-5.8%,–
C[C@@H](CN(C)C)CN1c2ccccc2Sc2ccccc21,-2.91%,–
CN(C(=O)CN(CCO)CC(=O)N(C)C(C)(C)Cc1ccccc1)C(C)(C)Cc1ccccc1,-6.61%,–
NC[C@H]1O[C@H](O[C@H]2[C@H](O[C@@H]3O[C@H](CO)[C@@H](O)[C@H]3O)C(O)[C@H](N)C[C@@H]2N)[C@H](N)[C@@H](O)[C@@H]1O (stereo not given in full),-1.02% [at 6.83 µM],–
Clc1ccc2c(c1)CCc1cccnc1C2=C1CCNCC1,–,inactive
O=S1(=O)c2cccc3cccc(c23)N1CCCN1CCN(c2ccc(F)cc2)CC1,–,inactive
CCCCCC=CCC=CCCCCCCCC(=O)OCC,-14%,–
CNC(=O)CN(CCN(CCN(CC(=O)[O-])CC(=O)NC)CC(=O)[O-])CC(=O)[O-].O.[Gd+3],-1.54%,–
COc1c2occc2c(OC)c2c(=O)cc(C)oc12,-5.18%,–
CCOc1ccc(NC(=O)CC(C)O)cc1 (stereo not given),-4.45%,–
CC[N+](CC)(CCNC(=O)C(=O)NCC[N+](CC)(CC)Cc1ccccc1Cl)Cc1ccccc1Cl,–,inactive
CCC(=O)c1c(O)cc(O)cc1O,-6.67%,–
CC(Cc1cccc(C(F)(F)F)c1)NCCOC(=O)c1ccccc1 (stereo not given),-5.17%,–
O=C(N/N=C/c1ccccc1O)c1ccncc1,-4.13%,–
COc1cc(-c2ccc(=O)[nH]n2)ccc1OC(F)F,–,inactive

SMILES,"activity change, negative = inhibition",Potency
CN=C(NC#N)NCCSCc1csc(N=C(N)N)n1,–,inactive
c1ccc(CNCCNCc2ccccc2)cc1,-3.77%,–
CC(=O)N/N=C/c1ccc([N+](=O)[O-])o1,0.683%,–
CCCSS/C(CCO)=C(\C)N(C=O)Cc1cnc(C)nc1N,3.24%,–
COc1cc(C(=S)N2CCOCC2)cc(OC)c1OC,3.69%,–
NCCc1ccn[nH]1,0.908%,–
CCN1CCCC1=O,-2.42%,–
CC(C)NC[C@@H](O)COc1cccc2ccccc12,–,inactive
C[C@H](CCC(=O)O)[C@H]1CC[C@H]2[C@@H]3C(=O)C[C@@H]4CC(=O)CC[C@]4(C)[C@H]3CC(=O)[C@]12C,-4.55%,–
Cc1cc(=O)n(-c2ccccc2)n1C,–,inactive
O=C(OCC(O)CO)c1ccccc1Nc1ccnc2cc(Cl)ccc12 (stereo not given),-3.56%,–
CC(=O)c1ccc2c(c1)N(CCCN1CCC(CCO)CC1)c1ccccc1S2,-5.68%,–
CC[C@@H](CO)NCCN[C@@H](CC)CO,-11.2%,–
O=C(COc1ccc(Cl)cc1)N1CCN(Cc2ccc3c(c2)OCO3)CC1,5.99%,–
CCOc1ccc(Cc2nccc3cc(OCC)c(OCC)cc23)cc1OCC,-4.09%,–
CCN1CCN(c2cc3c(cc2F)c(=O)c(C(=O)O)cn3C2CC2)CC1,-17.2%,–
CN1CCN(CCCN2c3ccccc3Sc3ccc(S(=O)(=O)N(C)C)cc32)CC1,-6.03%,–
